Experimental data reported in PubChem BioAssay (EPA / NIEHS).
Calls of active or inactive are those of the source. The calls were made as follows: active = hit-call score of the fitted dose curve at least 0.9, where 1 is the maximum; inactive = score below 0.9.

Legend:
[1] = ATG_AP_1_CIS: Attagene CIS-FACTORIAL HepG2 Assay for human Activator Protein 1 (AP-1) (AID 2282931); conditions: HepG2 Attagene cis-factorial AP-1 reporter mRNA; actives raise or lower the signal
How it was run: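 HepG2, transient cis-reporter transfection; 24 h; readout RT-PCR/CE fluorescence; DMSO baseline, gain and loss fitted.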

[2] = ATG_AP_2_CIS: Attagene CIS-FACTORIAL HepG2 Assay for human Activator Protein 2 (AP-2) (AID 2282932); conditions: HepG2 AP-2 cis-reporter, Attagene transcription factor profiling; actives raise or lower the signal
How it was run: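 Step one: transient transfection of HepG2 with reporter transcription units. Step two: 24 h chemical exposure. Step three: RNA extraction, RT-PCR, labelled fragment analysis by capillary electrophoresis; DMSO serves as baseline.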

[3] = ATG_BRE_CIS: Attagene CIS-FACTORIAL HepG2 Assay for human Bone Morphogenetic Protein (BMP) Response Element (BRE) (AID 2282933); conditions: HepG2 BMP response element reporter, Attagene transcription factor profiling; actives raise or lower the signal
How it was run: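 Multiplexed cis-reporter assay, HepG2, 24 h exposure. mRNA from reporter units quantified via RT-PCR/CE; DMSO baseline; bidirectional curve fit.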

[4] = target: Retinoic acid receptor alpha (Homo sapiens) (UniProt P10276); experiment: ATG_DR5_RAR_CIS: Attagene CIS-FACTORIAL HepG2 Assay for human Retinoic Acid Receptor Alpha (RARE), DR5 submotif (AID 2282934); conditions: HepG2 Attagene cis-factorial RARE DR5 reporter, mRNA; actives raise or lower the signal;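 as to AC50: reporter responds to endogenous RAR alpha beta and gamma in HepG2 not RARA alone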
How it was run: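 Reporter transcripts from a DR5-regulated unit, measured via RT-PCR plus capillary electrophoresis, reflect endogenous RAR activity in transiently transfected human HepG2 liver cells. Exposure lasted 24 h; gain or loss of signal scored against DMSO.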

[5] = target: Transcription factor E2F1 (Homo sapiens) (UniProt Q01094); experiment: ATG_E2F_CIS: Attagene CIS-FACTORIAL HepG2 Assay for human E2F Transcription Factor 1 (AID 2282935); conditions: HepG2 Attagene cis-reporter, E2F reporter RNA transcripts; actives raise or lower the signal
How it was run: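 Total RNA from 24 h-treated, reporter-transfected HepG2 cells undergoes DNase I treatment, oligo(dT) reverse transcription, PCR and 6-FAM primer extension before capillary electrophoresis.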

[6] = ATG_E_Box_CIS: Attagene CIS-FACTORIAL HepG2 Assay for human Enhancer Box (E-box) (AID 2282936); conditions: HepG2 E-box cis-reporter transcription, actives raise or lower the signal
How it was run: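 DMSO served as negative control and baseline for bidirectional fitting. Human hepatoma HepG2 cells, transiently transfected with cis-reporter constructs, were dosed 24 h; reporter mRNA read by RT-PCR and capillary electrophoresis.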

[7] = ATG_M_61_CIS: Attagene CIS-FACTORIAL HepG2 Assay for M61 Transcription Factor (Internal Marker) (AID 2282937); conditions: HepG2 Attagene CIS-FACTORIAL M61 internal marker reporter; actives raise or lower the signal
How it was run: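 Transfect HepG2 with MRTUs; dose 24 h; isolate RNA; reverse-transcribe with DNase I treatment; PCR-amplify, FAM-label and cut with HpaI for 2 h at 37 C; resolve by CE. Bidirectional fitting against DMSO.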

[8] = ATG_ERE_CIS: Attagene CIS-FACTORIAL HepG2 Assay for Estrogen Response Element (ERE) (AID 2282940); conditions: HepG2 ERE cis-reporter, Attagene RNA transcript; actives raise or lower the signal
How it was run: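 Fluorescence of capillary-separated, FAM-labelled reporter cDNA fragments indicates reporter mRNA levels in HepG2 cells exposed to chemicals for 24 h. Transient transfection with cis-regulated units; data fitted in both directions against DMSO.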

[9] = ATG_Ets_CIS: Attagene CIS-FACTORIAL HepG2 Assay for human Erythroblast Transformation Specific (ETS) (AID 2282941); conditions: HepG2 ETS cis-reporter transcription, actives raise or lower the signal
How it was run: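 HepG2 cells transiently transfected with cis-promoter reporter transcription units were dosed for 24 h; reporter mRNA was measured by RT-PCR, 6-FAM primer extension, HpaI digestion and capillary electrophoresis, with bidirectional fitting against DMSO baseline.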

[10] = target: Hepatocyte nuclear factor 3-beta (Homo sapiens) (UniProt Q9Y261); experiment: ATG_FoxA2_CIS: Attagene CIS-FACTORIAL HepG2 Assay for human Forkhead box A2 (FOXA2) (AID 2282942); conditions: HepG2 cis-reporter transcription factor activity, 24 h; actives raise or lower the signal
How it was run: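 24 h dosing of HepG2 bearing cis-reporter constructs; mRNA readout by RT-PCR/CE fluorescence; bidirectional fit, DMSO baseline.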

[11] = ATG_FoxO_CIS: Attagene CIS-FACTORIAL HepG2 Assay for human Forkhead box O (FoxO) (AID 2282943); conditions: HepG2 Attagene cis-reporter, FoxO element, mRNA; actives raise or lower the signal
How it was run: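 Endogenous transcription factor activity read from multiplexed cis-promoter reporter transcripts in transiently transfected HepG2, 24 h after dosing. Reporter RNA measured via RT-PCR plus capillary electrophoresis of FAM-labeled products; gain or loss relative to DMSO.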

[12] = ATG_GATA_CIS: Attagene CIS-FACTORIAL HepG2 Assay for human GATA Binding Protein (AID 2282944); conditions: HepG2 GATA cis-element reporter, Attagene multiplex mRNA; actives raise or lower the signal
How it was run: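 After transfecting HepG2 cells with multiple cis-regulated reporter units, chemicals are dosed for 24 h; isolated RNA undergoes RT-PCR and fluorescent labeling before capillary electrophoresis, with activity expressed against DMSO.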

[13] = ATG_GLI_CIS: Attagene CIS-FACTORIAL HepG2 Assay for human Zinc Finger Protein GLI1 (AID 2282945); conditions: HepG2, Attagene cis-factorial reporter mRNA, GLI element; actives raise or lower the signal
How it was run: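 Bidirectional curve fits relative to DMSO, using reporter mRNA levels from RT-PCR plus capillary electrophoresis. Cells were HepG2 transiently carrying cis-regulated reporter constructs, harvested 24 h after dosing.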

[14] = target: Bile acid receptor (Homo sapiens) (UniProt Q96RI1); experiment: ATG_IR1_CIS: Attagene CIS-FACTORIAL HepG2 Assay for human Nuclear Receptor Subfamily 1 Group H Member 4 (NR1H4), IR1 submotif (AID 2282946); conditions: IR1 reporter transcription, actives raise or lower the signal
How it was run: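 Cells (human HepG2) carry transiently transfected cis-promoter reporter transcription units. Compounds are incubated 24 h, total RNA is reverse-transcribed and amplified, and labelled fragments are resolved by capillary electrophoresis. Curves use DMSO as baseline.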

[15] = ATG_GRE_CIS: Attagene CIS-FACTORIAL HepG2 Assay for human Glucocorticoid Response Elements (GRE) (AID 2282947); conditions: HepG2 GRE cis-reporter, Attagene multiplex mRNA; actives raise or lower the signal
How it was run: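 Assay uses human hepatoma HepG2 cells transfected with cis-promoter reporter units, exposed 24 h. mRNA from reporters detected by RT-PCR plus capillary electrophoresis; DMSO serves as negative control and baseline.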

[16] = ATG_ISRE_CIS: Attagene CIS-FACTORIAL HepG2 Assay for human Interferon Regulatory Factor 1 (IRF1) binding to an Interferon-Stimulated Response Element (ISRE) (AID 2282948); conditions: HepG2 ISRE cis-reporter (Attagene), mRNA transcription readout; actives raise or lower the signal
How it was run: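 HepG2 cells transiently transfected with multiplexed cis-promoter reporter units; after 24 h compound exposure, reporter mRNA quantified by RT-PCR, FAM labelling, HpaI digestion and capillary electrophoresis. Bidirectional fit versus DMSO baseline.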

[17] = ATG_M_32_CIS: Attagene CIS-FACTORIAL HepG2 Assay for M32 Transcription Factor (Internal Marker) (AID 2282949); conditions: HepG2 Attagene cis-factorial M32 reporter, mRNA; actives raise or lower the signal;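 also: background control marker of the multiplexed CIS panel rather than a real target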
How it was run: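 Internal background marker read-out: RT-PCR/capillary electrophoresis fluorescence of reporter transcripts from transiently transfected HepG2 cells after 24 h chemical exposure. Activity fitted bidirectionally relative to DMSO negative control.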

[18] = ATG_M_06_CIS: Attagene CIS-FACTORIAL HepG2 Assay for M06 Transcription Factor (Internal Marker) (AID 2282950); conditions: HepG2 Attagene CIS-FACTORIAL M06 internal marker reporter; actives raise or lower the signal
How it was run: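 HepG2 liver cells, 24 h exposure. Reporter transcripts from transfected cis-element constructs quantified by RT-PCR/capillary electrophoresis fluorescence. Bidirectional curve fit against DMSO.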

[19] = ATG_EGR_CIS: Attagene CIS-FACTORIAL HepG2 Assay for human Early Growth Response 1 (EGR1) (AID 2282938); conditions: HepG2 Attagene CIS-FACTORIAL EGR reporter mRNA; actives raise or lower the signal
How it was run: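 After a 24 h treatment of transiently transfected HepG2 cells, total RNA was reverse-transcribed and reporter sequences PCR-amplified, labelled and run on capillary electrophoresis. Reporters sit under cis-regulatory promoters sensing endogenous factors.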

[20] = ATG_M_19_CIS: Attagene CIS-FACTORIAL HepG2 Assay for M19 Transcription Factor (Internal Marker) (AID 2282939); conditions: HepG2 Attagene CIS-FACTORIAL M19 internal marker reporter; actives raise or lower the signal
How it was run: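 Signals come from fluorescence of labelled reporter-specific PCR fragments resolved by capillary electrophoresis, following 24 h treatment of HepG2 cells transfected with cis-promoter reporter units; activity was fitted in both directions relative to DMSO.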

Sequence of Bile acid receptor (Homo sapiens) (Q96RI1 whole entry, looked up, the tested form may be a part): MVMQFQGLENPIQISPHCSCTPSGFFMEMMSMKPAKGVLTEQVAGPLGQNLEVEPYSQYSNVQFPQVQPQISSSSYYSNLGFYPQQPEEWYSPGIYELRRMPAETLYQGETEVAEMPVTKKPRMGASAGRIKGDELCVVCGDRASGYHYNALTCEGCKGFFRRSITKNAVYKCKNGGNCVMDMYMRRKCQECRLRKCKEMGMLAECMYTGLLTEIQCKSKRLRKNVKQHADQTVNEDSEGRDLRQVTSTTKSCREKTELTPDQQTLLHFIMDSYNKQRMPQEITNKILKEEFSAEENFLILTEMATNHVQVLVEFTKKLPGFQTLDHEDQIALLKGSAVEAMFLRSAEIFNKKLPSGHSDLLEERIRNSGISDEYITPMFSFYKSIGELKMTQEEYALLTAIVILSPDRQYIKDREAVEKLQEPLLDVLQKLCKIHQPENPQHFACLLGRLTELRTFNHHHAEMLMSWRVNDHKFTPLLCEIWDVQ
Sequence of Transcription factor E2F1 (Homo sapiens) (Q01094 whole entry, looked up): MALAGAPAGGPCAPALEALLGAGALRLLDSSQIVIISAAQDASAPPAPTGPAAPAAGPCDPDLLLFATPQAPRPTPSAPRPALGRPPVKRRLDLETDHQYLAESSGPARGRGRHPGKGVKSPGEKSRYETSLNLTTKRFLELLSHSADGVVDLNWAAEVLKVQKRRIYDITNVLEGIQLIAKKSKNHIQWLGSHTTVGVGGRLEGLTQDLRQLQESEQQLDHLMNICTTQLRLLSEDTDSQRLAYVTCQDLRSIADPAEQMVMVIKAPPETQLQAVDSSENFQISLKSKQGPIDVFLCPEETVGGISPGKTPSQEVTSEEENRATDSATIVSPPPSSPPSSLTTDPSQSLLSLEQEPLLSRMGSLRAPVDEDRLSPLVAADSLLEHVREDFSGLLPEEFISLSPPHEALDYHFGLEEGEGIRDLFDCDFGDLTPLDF
Sequence of Retinoic acid receptor alpha (Homo sapiens) (P10276 whole entry, looked up): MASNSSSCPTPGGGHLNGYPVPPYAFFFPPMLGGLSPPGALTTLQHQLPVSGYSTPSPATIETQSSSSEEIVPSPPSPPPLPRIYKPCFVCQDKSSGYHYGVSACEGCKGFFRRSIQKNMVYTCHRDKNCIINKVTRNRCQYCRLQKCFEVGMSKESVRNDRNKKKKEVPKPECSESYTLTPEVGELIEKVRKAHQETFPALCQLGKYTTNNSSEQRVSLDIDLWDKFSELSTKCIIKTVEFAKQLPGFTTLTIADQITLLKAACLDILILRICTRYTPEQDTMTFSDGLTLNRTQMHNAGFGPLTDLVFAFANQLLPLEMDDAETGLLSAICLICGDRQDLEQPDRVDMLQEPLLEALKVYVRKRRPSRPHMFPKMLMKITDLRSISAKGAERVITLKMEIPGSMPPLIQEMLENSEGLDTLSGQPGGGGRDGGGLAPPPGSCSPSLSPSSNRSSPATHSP
Sequence of Hepatocyte nuclear factor 3-beta (Homo sapiens) (Q9Y261 whole entry, looked up): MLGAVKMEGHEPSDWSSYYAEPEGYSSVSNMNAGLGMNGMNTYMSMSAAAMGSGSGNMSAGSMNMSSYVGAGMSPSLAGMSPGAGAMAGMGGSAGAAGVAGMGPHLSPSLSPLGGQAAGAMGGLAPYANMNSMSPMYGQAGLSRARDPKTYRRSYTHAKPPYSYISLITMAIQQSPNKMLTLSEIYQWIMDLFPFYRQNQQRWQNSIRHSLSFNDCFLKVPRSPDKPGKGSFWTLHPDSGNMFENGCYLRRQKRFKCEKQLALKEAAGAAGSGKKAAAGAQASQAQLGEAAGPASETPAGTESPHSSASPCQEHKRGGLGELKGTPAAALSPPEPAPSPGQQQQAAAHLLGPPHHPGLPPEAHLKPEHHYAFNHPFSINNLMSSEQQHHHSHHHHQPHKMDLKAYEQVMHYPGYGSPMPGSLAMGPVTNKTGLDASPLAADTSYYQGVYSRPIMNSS

With `C=CC(=O)[O][Sn]([CH2]CCC)([CH2]CCC)[CH2]CCC` the AC50 [1] was 128 nM (active), the outcome [2] was “inactive” and the AC50 [3] was 217 nM (active). For the same compound, the AC50 [4] was 22.9 nM (active), the outcome [5] was “inactive” and the AC50 [6] was 551 nM (active). For the same compound, the outcome [7] was “inactive”, the AC50 [8] was 14.6 nM (active) and the outcome [9] was “inactive”. For the same compound, the AC50 [10] was 694 nM (active), the outcome [11] was “inactive” and the AC50 [12] was 536 nM (active). For the same compound, the AC50 [13] was 602 nM (active), the AC50 [14] was 95.6 nM (active) and the AC50 [15] was 412 nM (active). The outcome [16] was “inactive”, the outcome [17] was “inactive” and the outcome [18] was “inactive”.
With `O=C(NC(=O)c1c(F)cccc1F)Nc1ccc(Cl)cc1` the outcome [1] was “inactive”, the outcome [2] was “inactive” and the outcome [3] was “inactive”. For the same compound, the outcome [4] was “inactive”, the outcome [5] was “inactive” and the outcome [7] was “inactive”. The outcome [19] was “inactive”, the outcome [20] was “inactive” and the outcome [8] was “inactive”. The outcome [9] was “inactive”, the outcome [10] was “inactive” and the outcome [11] was “inactive”. For the same compound, the outcome [12] was “inactive”, the outcome [13] was “inactive” and the outcome [14] was “inactive”. For the same compound, the outcome [16] was “inactive”, the outcome [17] was “inactive” and the outcome [18] was “inactive”.
For `OCC(c1ccc(Cl)cc1)c1ccc(Cl)cc1`, the AC50 [1] was 51600 nM (active), the outcome [2] was “inactive” and the outcome [3] was “inactive”. The outcome [4] was “inactive”, the outcome [5] was “inactive” and the outcome [6] was “inactive”. For the same compound, the AC50 [19] was 53200 nM (active), the AC50 [20] was 48500 nM (active) and the outcome [8] was “inactive”. For the same compound, the outcome [9] was “inactive”, the outcome [10] was “inactive” and the outcome [11] was “inactive”. The AC50 [12] was 52800 nM (active), the AC50 [13] was 61500 nM (active) and the AC50 [14] was 49900 nM (active). The outcome [15] was “inactive”, the AC50 [16] was 54600 nM (active) and the outcome [17] was “inactive”. The outcome [18] was “inactive”.
For `C#CCO`, the outcome [1] was “inactive”, the outcome [2] was “inactive” and the outcome [3] was “inactive”. For the same compound, the outcome [4] was “inactive”, the outcome [5] was “inactive” and the outcome [6] was “inactive”. For the same compound, the outcome [7] was “inactive”, the outcome [20] was “inactive” and the outcome [8] was “inactive”. For the same compound, the outcome [9] was “inactive”, the outcome [10] was “inactive” and the outcome [11] was “inactive”. The outcome [12] was “inactive”, the outcome [13] was “inactive” and the outcome [15] was “inactive”. For the same compound, the outcome [16] was “inactive”, the outcome [17] was “inactive” and the outcome [18] was “inactive”.
In the case of `Cc1cc(Cl)ccc1OC(C)C(=O)O` (stereo unspecified), the outcome [1] is reported as “inactive”, the outcome [2] is reported as “inactive” and the outcome [3] is reported as “inactive”. The outcome [4] was “inactive”, the outcome [5] was “inactive” and the outcome [7] was “inactive”. The outcome [19] was “inactive”, the outcome [20] was “inactive” and the outcome [8] was “inactive”. The outcome [9] was “inactive”, the outcome [10] was “inactive” and the outcome [11] was “inactive”. For the same compound, the outcome [12] was “inactive”, the outcome [13] was “inactive” and the outcome [16] was “inactive”. For the same compound, the outcome [17] was “inactive” and the outcome [18] was “inactive”.
For `Brc1c(Br)c(Br)c(Oc2c(Br)c(Br)c(Br)c(Br)c2Br)c(Br)c1Br`, the outcome [1] was “inactive”, the outcome [2] was “inactive” and the outcome [3] was “inactive”. The outcome [4] was “inactive”, the outcome [5] was “inactive” and the outcome [7] was “inactive”. For the same compound, the outcome [19] was “inactive”, the outcome [20] was “inactive” and the outcome [9] was “inactive”. The outcome [10] was “inactive”, the outcome [11] was “inactive” and the outcome [12] was “inactive”. For the same compound, the outcome [13] was “inactive”, the outcome [14] was “inactive” and the outcome [15] was “inactive”. For the same compound, the outcome [16] was “inactive”, the outcome [17] was “inactive” and the outcome [18] was “inactive”.
With `C=C(C)[C@@H]1CC=C(C=O)CC1` the AC50 [1] was 100000 nM (active), the outcome [2] was “inactive” and the outcome [3] was “inactive”. For the same compound, the outcome [4] was “inactive”, the outcome [5] was “inactive” and the outcome [6] was “inactive”. The outcome [7] was “inactive”, the outcome [20] was “inactive” and the outcome [8] was “inactive”. For the same compound, the outcome [9] was “inactive”, the outcome [10] was “inactive” and the outcome [11] was “inactive”. For the same compound, the outcome [12] was “inactive”, the outcome [13] was “inactive” and the outcome [14] was “inactive”. The outcome [16] was “inactive”, the outcome [17] was “inactive” and the outcome [18] was “inactive”.
